Test results: PubChem BioAssay (NCI)
About 83,000 compounds went through this panel and 20% of them were active in at least one assay; those are over-represented in the sample as a whole.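 The test compound was applied at a single concentration to cells in 96-well plates for 48 hours, and percent growth was recorded.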 Calls of active or inactive are those of the source. How the source made its calls: active means growth percent below 10; inactive means the rest.

What follows are compounds tested on SF-268 CNS (assay: NCI-60 one-dose screen, 48 h (100 = growth as untreated, 0 = no growth, -100 = all killed)). Conditions: 10 µM.

| Structure (SMILES) | growth |
| --- | --- |
| CC(=O)OCC1CCCO1 (stereo not drawn) | 107% (inactive) |
| N#CCCc1ccc(O)cc1 | 110% (inactive) |
| Nc1ccc(N=Nc2ccc(S(=O)(=O)O)cc2)c2ccccc12 | 106% (inactive) |
| O=C1OC(=O)C2C1C1(Cl)C(Cl)=C(Cl)C2(Cl)C2C(=O)OC(=O)C21 (stereo not drawn) | 105% (inactive) |
| CCCCCCCCO | 108% (inactive) |
| O=c1[nH]nc(SC2CCCCC2)c(=O)[nH]1 | 98.8% (inactive) |
| Cc1cc(C(O)(c2ccc(Nc3ccccc3)cc2)c2ccc(Nc3ccc(S(=O)(=O)O)cc3)cc2)ccc1N (stereo not drawn) | 14.8% (inactive) |
| CCCNC(=O)c1ccc(S(N)(=O)=O)cc1 | 103% (inactive) |
| CN(C)c1ccc2oc(=O)c3ccccc3c2c1 | 100% (inactive) |
| Cc1ccc(CCCC(=O)O)c(C)c1 | 104% (inactive) |
| Oc1ccccc1-c1nnco1 | 65.4% (inactive) |
| COc1ccc(C(O)c2ccccc2)cc1 (stereo not drawn) | 93.8% (inactive) |
| FC(F)(F)c1ccc2c(c1)N(CCCN1CCN(C3CC3)CC1)c1ccccc1S2 | -4.95% (active) |
| CC(=O)NCc1cc(C)c(C)cc1C | 95.7% (inactive) |
| CCC(C)(O)c1ccc(C)cc1 (stereo not drawn) | 92.9% (inactive) |
| CC(C)(N)COS(=O)(=O)O | 92.7% (inactive) |
| Cc1cc(C)cc(NCCC#N)c1 | 105% (inactive) |
| O=C(O)CSCSCC(=O)O | 110% (inactive) |
| O/N=C/c1ccc(O)cc1O | 105% (inactive) |

| Structure (SMILES) | growth |
| --- | --- |
| CCO/C=C1\SC(=S)N(c2cccc(C)c2)C1=O | 101% (inactive) |
| Cc1cc2ccccc2c(O)c1C#N | 103% (inactive) |
| O=C(O)/C=C/C(=O)NCc1ccccc1 | 110% (inactive) |
| Cc1cc2nc(CO)[nH]c2cc1C | 88.7% (inactive) |
| C=CCNc1ccccc1 | 104% (inactive) |
| NC(=O)NC(=O)c1ccc(Cl)cc1 | 113% (inactive) |
| CCOc1ccc(I)cc1 | 96.4% (inactive) |
| CC(C)C(C#N)(C(C)C)C(C)C | 98.1% (inactive) |
| CCCCOC(OCCCC)c1ccccc1 | 96.5% (inactive) |
| NC(=O)c1ccc(N=C(N)N=C(N)N)cc1 | 94.7% (inactive) |
| CCOc1ccccc1/C=N/Nc1nc2ccccc2o1 | 108% (inactive) |
| CO[C@H]1C[C@@H]2CC[C@@H](C)[C@@](O)(O2)C(=O)C(=O)N2CCCC[C@H]2C(=O)O[C@H]([C@H](C)C[C@@H]2CC[C@@H](O)[C@H](OC)C2)CC(=O)[C@H](C)C=C(C)[C@@H](O)[C@@H](OC)C(=O)[C@H](C)C[C@H](C)/C=C/C=C/C=C1C | 56.2% (inactive) |
| O=C(NCCNC(=O)c1ccc(Cl)cc1Cl)c1ccc(Cl)cc1Cl | 99.1% (inactive) |
| COC(=O)/C=C/C(=O)NC(N)=O | 104% (inactive) |
| Cc1ccc(O)c(C(=O)c2ccccc2)c1 | 101% (inactive) |
| CN(C)c1ccc(C(c2ccc(O)cc2)c2ccc(N(C)C)cc2)cc1 | 92.1% (inactive) |
| Nc1ccc(N)c([N+](=O)[O-])c1 | 99.9% (inactive) |
| CCOC(=O)c1[nH]c(C)c(C(C)=O)c1C | 93.5% (inactive) |
| CC(C)C1CCCCC1O (stereo not drawn) | 99.5% (inactive) |
